Assay results from PubChem BioAssay AID2172 (The Scripps Research Institute Molecular Screening Center, 2009).
This is one part of the list. The source made the active and inactive calls. How the calls were made is not given here.

Experiment: DNA intercalator displacement (FID) – biochemical, fluorescence, counter-screen for HCV NS3 helicase inhibitor project, dose response (AID 2172)
Conditions: fluorescent intercalator displacement from DNA

Compound	IC50
Cc1cc(N2C(=O)C(O)=C(C(=O)c3ccc(C)o3)C2c2ccc(OCc3ccccc3)cc2)no1 (centres undefined)	> 79.4 µM (inactive)
Cc1cc(O)c(C(=O)/C=C/c2c(F)c(F)c(F)c(F)c2F)c(=O)o1	> 79.4 µM (inactive)
Cc1ccc(/C=C/C(=O)Nc2ccc([N+](=O)[O-])c(NC(=O)/C=C/c3ccc(C)o3)c2)o1	> 79.4 µM (inactive)
CC(Oc1ccccc1)C(=O)Nc1oc(-c2ccco2)c(-c2ccco2)c1C#N (centres undefined)	> 79.4 µM (inactive)
